Source: PubChem BioAssay AID1445 (SRMLSC, 2008)
Among all 220,000 compounds or so, about 910 (0.41%) were called active. The sample as a whole holds a higher share of actives than the screen did. Measured potencies and affinities stand elsewhere. A number with no mark means an inactive call.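 How the source made its calls: active means primary inhibition above the hit cutoff, then over 50% inhibition at one or more dose response concentrations (cut at about 23% in these data, passing the limit was not always enough); inconclusive means conflicting primary data, or primary hits not chosen for dose response; inactive means low primary inhibition, or under 50% at every dose.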 Where a SMILES comes first, the peptide text is derived from it. The star is where a group is joined. Boc = CC(C)(C)OC(=O)*

What follows are molecules tested against Aminopeptidase N (Plasmodium falciparum (isolate 3D7)) (UniProt O96935) (assay: P. falciparum M1AAP inhibitors, biochemical, fluorogenic H-Leu-NHMec substrate, 1536-well (AID 1445;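 further: plate controls were DMSO full reaction for no effect and no enzyme background for full effect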)). Conditions: recombinant M1AAP, H-Leu-NHMec fluorogenic kinetic assay; at 30 µM, hits give high values unless noted.
Chain of Aminopeptidase N (Plasmodium falciparum (isolate 3D7)) (O96935 whole entry, looked up): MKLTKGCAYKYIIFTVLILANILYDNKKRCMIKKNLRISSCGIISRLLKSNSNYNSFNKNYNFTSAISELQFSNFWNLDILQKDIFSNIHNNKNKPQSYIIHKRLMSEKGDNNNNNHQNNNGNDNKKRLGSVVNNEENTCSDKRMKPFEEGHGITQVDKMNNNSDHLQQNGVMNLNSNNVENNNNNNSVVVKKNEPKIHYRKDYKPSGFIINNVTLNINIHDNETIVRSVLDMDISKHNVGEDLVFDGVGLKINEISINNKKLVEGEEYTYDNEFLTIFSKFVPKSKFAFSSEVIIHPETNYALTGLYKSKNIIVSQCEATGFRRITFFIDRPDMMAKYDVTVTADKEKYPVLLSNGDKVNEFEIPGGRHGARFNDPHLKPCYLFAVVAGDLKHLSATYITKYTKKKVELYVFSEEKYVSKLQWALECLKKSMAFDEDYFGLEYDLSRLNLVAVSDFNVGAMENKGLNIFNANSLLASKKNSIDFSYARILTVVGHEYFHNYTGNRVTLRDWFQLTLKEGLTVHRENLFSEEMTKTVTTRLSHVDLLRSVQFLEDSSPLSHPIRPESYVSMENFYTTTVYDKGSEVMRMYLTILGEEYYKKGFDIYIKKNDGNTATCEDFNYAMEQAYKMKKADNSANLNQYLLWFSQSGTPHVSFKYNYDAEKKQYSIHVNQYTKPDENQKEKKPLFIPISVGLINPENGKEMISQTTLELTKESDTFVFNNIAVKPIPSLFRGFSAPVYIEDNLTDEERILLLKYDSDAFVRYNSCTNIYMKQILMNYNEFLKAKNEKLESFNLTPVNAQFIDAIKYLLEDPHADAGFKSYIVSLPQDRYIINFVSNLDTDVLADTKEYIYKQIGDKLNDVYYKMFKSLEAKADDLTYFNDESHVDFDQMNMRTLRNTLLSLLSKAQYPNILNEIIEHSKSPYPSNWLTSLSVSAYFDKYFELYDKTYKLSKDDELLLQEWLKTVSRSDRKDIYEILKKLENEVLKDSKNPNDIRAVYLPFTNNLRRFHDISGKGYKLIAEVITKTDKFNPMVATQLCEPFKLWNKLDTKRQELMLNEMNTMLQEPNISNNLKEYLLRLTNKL
Molecule `COc1ccc(NC(=O)c2oc3ccccc3c2NC(=O)C(C)(C)C)cc1` has an inhibition of 6.73%.
`CCOC(=O)c1ccc(NC(=O)CSc2ncccn2)cc1` was tested, and the inhibition was 25.8% (active).
With `CCN(CC)C(=O)CSc1nc2ccsc2c(=O)n1CCCC(=O)NCCc1ccc(S(N)(=O)=O)cc1` the inhibition was 11.4%.
`CCc1ccc(NC(=O)CSCCO)cc1` showed an inhibition of -0.74%.
`O=[N+]([O-])c1cc2c(cc1/C=N/NS(=O)(=O)c1ccc(Br)cc1)OCO2` was tested, and the inhibition was 3.45%.
`CS(=O)(=O)N1CCC(C(=O)NCc2ccc3c(c2)OCO3)CC1` was tested, and the inhibition was 21.2%.
Work on `CS(=O)(=O)NCc1ccc(C(=O)O)cc1` yielded an inhibition of 9.65%.
With `COc1ccccc1NC(=O)c1cc([N+](=O)[O-])ccc1NCCN1C(=O)CCC1=O` the inhibition was 10.1%.
For `Cc1ccc(S(=O)(=O)Nc2cccc(-c3cn4ccsc4n3)c2)cc1`, the inhibition was 7.08%.
`O=C(N/N=C(/CC(=O)c1cccs1)C(F)(F)F)c1ccc(O)cc1` showed an inhibition of 30.4%.
Molecule `CSc1ncc(Cl)c(C(=O)Nc2nnc(SC)s2)n1` has an inhibition of 12.7%.
`CC(=O)COC(=O)C1CC(=O)N(c2ccc(C)c(C)c2)C1` (stereo not drawn) showed an inhibition of 3.99%.
In the case of `Cc1c(N2C(=O)/C(=C\c3ccccc3O)SC2=S)c(=O)n(-c2ccccc2)n1C`, the inhibition is reported as 13%.
For `Nc1c(C(=O)N2CCOCC2)sc(=S)n1-c1ccccc1`, the inhibition was 24.9% (active).
Work on `O=S(=O)(Nc1nccs1)c1ccc(Cl)cc1` yielded an inhibition of -5.71%.
`CCn1ccnc1CN(C)Cc1nc(-c2cccc(Cl)c2)no1` gave an inhibition of -7.75%.
Work on `Cc1ccc(NC(=O)Nc2cccs2)cc1` yielded an inhibition of 9.98%.
Molecule `COCC(=O)N(Cc1ccccc1)c1ccccn1` has an inhibition of 17.1%.
`O=C(CSc1nnc(CCc2nc3ccccc3[nH]2)n1-c1ccccc1)NCc1ccccc1` showed an inhibition of -1.21%.
With `O=C(COc1ncnc2ccccc12)N1CCN(S(=O)(=O)c2ccccc2)CC1` the inhibition was 28.2% (active).
Work on `CN1C(=O)c2ccc(C(=O)NCc3ccccc3)cc2C1=O` yielded an inhibition of 5.4%.
For `Cn1c(=O)c(C(=O)COC(=O)c2cc(-c3ccccc3)nc3ccccc23)c(N)n(Cc2ccccc2)c1=O`, the inhibition was 3.89%.
`COc1cccc(OC)c1C(=O)Nn1c(-c2cccs2)nc2ccccc2c1=O` was tested, and the inhibition was 1.67%.
`COc1ccc2cc3cc(C(=O)NCCN4CCN(c5ccccc5F)CC4)oc3nc2c1` showed an inhibition of -0.03%.
Molecule `COc1ccc(C(=O)CSc2cc(C)nc(SCC(=O)c3ccc(C)cc3)n2)cc1` has an inhibition of 12.2%.
`COc1ccc(N(C(=O)C(C)C)S(=O)(=O)c2ccc3c(c2)n(C)c(=O)n3C)cc1` showed an inhibition of 4.01%.
Molecule `O=C(Nc1ccc(-n2cnnn2)cc1)C1CCCN1C(=O)NC1CCCCC1` (stereo not drawn) has an inhibition of 3.93%.
Work on `CCOc1ccc2nc(NC(=O)CSc3ccccc3)sc2c1` yielded an inhibition of 8.9%.
`COc1ccc(NC(=O)c2ccc(S(=O)(=O)N(C)C)cc2)cc1OC` gave an inhibition of -1.14%.
`COCCNc1oc(-c2ccccc2Cl)nc1C#N` showed an inhibition of 10.4%.
With `COc1ccc(Cc2nnc(SCC(=O)NC3CCCCC3)n2C)cc1` the inhibition was 24.3% (active).
Work on `O=c1[nH]ncc(N2CCCCCC2)c1Cl` yielded an inhibition of 5.89%.
`Cc1ccc(N(CC(=O)O)S(C)(=O)=O)cc1Cl` gave an inhibition of -5.06%.
With `CCCCN(C)C1=Nc2cccc3cccc1c23` the inhibition was 26.3% (active).
`Cn1cc(/C=N/NC(=O)c2cc3cc(Br)ccc3o2)c2ccccc21` showed an inhibition of 4.78%.
For `C=CCn1c(CNC(=O)c2ccccc2F)nnc1SCc1nc2ccccc2c(=O)[nH]1`, the inhibition was 7.18%.
For `Cc1ccc(NC(=O)C2CCN(C(=O)c3ccccc3C)CC2)cc1`, the inhibition was 4.97%.
Work on `O=C(CNC(=O)c1ccc(F)cc1)Nc1ccccc1C(F)(F)F` yielded an inhibition of -1.13%.
For `COc1cccc(NC(=S)N(CCc2ccc(OC)c(OC)c2)Cc2ccccn2)c1`, the inhibition was 4.47%.
Work on `C=CCn1c(=N)c(C(=O)NCCCOC)cc2c(=O)n3ccccc3nc21` yielded an inhibition of 13.6%.
For `COc1ccc([N+](=O)[O-])cc1N(CC(O)Cn1nnc2ccccc21)S(=O)(=O)c1ccc(C)cc1` (stereo not drawn), the inhibition was 23.6% (active).
In the case of `COC(=O)C(Cc1ccccc1)NC(=O)C(CC(C)C)NC(=O)OC(C)(C)C` (stereo not drawn) (Boc-Leu-Phe-OMe; configuration not given here), the inhibition is reported as -2.73%.
In the case of `O=C(NC(Cc1c[nH]c2ccccc12)C(=O)O)c1ccco1` (stereo not drawn), the inhibition is reported as 27.5% (active).
Work on `Cc1cc(C)n(-c2ccc(F)cc2)c(=O)c1C#N` yielded an inhibition of 3.92%.
`Cc1ccnc2nc(C(=O)Nc3ccc(S(=O)(=O)N4CCCC4)cc3)nn12` showed an inhibition of -4.02%.
`O=C(N/N=C/c1cccc([N+](=O)[O-])c1)c1cc(-c2ccc3c4c(cccc24)CC3)n[nH]1` showed an inhibition of 6.89%.
For `O=C(COC(=O)c1ccncc1)NCCCc1ccccc1`, the inhibition was 2.54%.
`COC(=O)Cc1c(C)c2ccc(OC(C)C)cc2oc1=O` showed an inhibition of 4.34%.
`COc1cccc(NC(=O)C2CCCN2C(=O)Nc2cccc(F)c2)c1` (stereo not drawn) gave an inhibition of 14.7%.
In the case of `Cc1ccc(NC(=O)CCNS(=O)(=O)c2ccc3c(c2)c(=O)n(C)c(=O)n3C)cc1C`, the inhibition is reported as 9.45%.
`Cc1ccc(-c2csc3ncnc(NS(=O)(=O)c4ccc(Cl)cc4)c23)cc1` gave an inhibition of -5.44%.
In the case of `CCN1CCN(Cc2oc(CO)cc(=O)c2O)CC1`, the inhibition is reported as 0.53%.
`O=C(O)C(CO)N=Cc1c(O)c2ccccc2oc1=O` (stereo not drawn) showed an inhibition of 20.4%.
With `COc1ccc(S(=O)(=O)Nc2cc(Sc3ncn[nH]3)c(O)c3ccccc23)cc1` the inhibition was 24.3% (active).
In the case of `COn1c(SCc2cccnc2)nc2ccccc2c1=O`, the inhibition is reported as -0.13%.
Work on `CS(=O)(=O)c1ccc2nc(NC(=O)c3ccc(N4C(=O)CCC4=O)cc3)sc2c1` yielded an inhibition of 5.15%.
`COc1cc([N+](=O)[O-])ccc1-c1ccc(/C=N/NC(=O)OC(C)(C)C)o1` gave an inhibition of 3.22%.
`CCCc1cc(=O)oc2cc(C)cc(OCc3nn[nH]n3)c12` was tested, and the inhibition was 17.7%.
With `O=C(CCc1nc(-c2ccccc2F)no1)NCc1ccco1` the inhibition was 8.13%.
For `NC(=O)c1cccc(CC(=O)c2ccccc2)c1`, the inhibition was 8.26%.
`CCN(C1CCCCC1)S(=O)(=O)c1ccc(S(=O)(=O)N2CCN(CCC#N)CC2)cc1` showed an inhibition of -1.62%.
`CCn1c(C)nc2cc(C(=O)NNC(=S)Nc3ccc(Cl)cc3)ccc21` was tested, and the inhibition was -13.2%.
`CC(C)n1cc(/C=C2/SC(=O)N(CC(=O)N3CCCC3)C2=O)c2ccccc21` was tested, and the inhibition was 7.08%.
For `CCOC(=O)N1CCN(C(=O)c2cnn3ccccc23)CC1`, the inhibition was 10.3%.
`NC(CC(=O)O)c1ccc(F)cc1` (stereo not drawn) gave an inhibition of 0.38%.
`Cc1ccc(C)c(Oc2coc3cc(OCC(=O)Nc4ccccc4C(C)C)ccc3c2=O)c1` gave an inhibition of 2.02%.
With `CCOC(=O)C1=C(C)N(c2ccc(OC)cc2)C(=O)/C1=C\c1ccc(O)c(OCC)c1` the inhibition was 4.43%.
Molecule `COc1ccc(NC(=O)C2CCN(S(=O)(=O)c3cccc4cccnc34)CC2)cc1OC` has an inhibition of 2.6%.
With `O=C(NCc1ccccc1)C1CCCN(S(=O)(=O)c2cccnc2)C1` (stereo not drawn) the inhibition was 20%.
Molecule `Clc1ccc(N2N=C(c3cccs3)CC2c2ccco2)cc1` (stereo not drawn) has an inhibition of 4.39%.
`NNC(=O)c1ccc(O)cc1O` gave an inhibition of 11.6%.
`CN(CC(=O)N1CCN(c2ccccn2)CC1)S(=O)(=O)c1cccc2nsnc12` was tested, and the inhibition was 3.43%.
`Cc1ccc(C(c2nnnn2CCC(C)C)N2CCN(C)CC2)cc1` (stereo not drawn) gave an inhibition of -0.91%.
For `CC(C)CSc1nc2ccccc2n1CC(N)=O`, the inhibition was -7.7%.
Molecule `N#Cc1cc2c(nc1SCc1ccccc1)CCCC2` has an inhibition of 5.77%.
Work on `O=C(COc1ncnc2ccccc12)NCCc1ccccc1` yielded an inhibition of 1.63%.
With `COc1ccc(NC(=S)NNc2ccc([N+](=O)[O-])cc2S(=O)(=O)Nc2ccc(C)cc2C)cc1` the inhibition was 5.53%.
In the case of `C=CCOc1ccc2ccccc2c1CNc1ncn[nH]1`, the inhibition is reported as 0.63%.
`COc1ccc(N2CSC3=C(C#N)C(c4cccs4)CC(=O)N3C2)cc1` (stereo not drawn) gave an inhibition of 31.7%.
`Cn1cc(Br)c(C(=O)Nc2ncc(Br)s2)n1` was tested, and the inhibition was 3.9%.
For `COC(=O)c1nc(N)sc1-c1ccc(Cl)cc1`, the inhibition was 7.93%.
`C=CCn1c(-c2ccc(F)cc2)n[nH]c1=S` was tested, and the inhibition was 4.9%.
`Cc1ccc(SCC(=O)c2ccc[nH]2)cc1` gave an inhibition of 2.44%.
`Nc1cc2c(cc1[N+](=O)[O-])OCO2` showed an inhibition of 7.4%.
Molecule `COc1ccc(NC(=O)C2CCCN2C(=O)Nc2cccc(F)c2)cc1` (stereo not drawn) has an inhibition of 6.92%.
`CC(C)NC(=O)c1sc2nc3c(c(-c4cccs4)c2c1N)CN(C)CC3` showed an inhibition of 5.01%.
With `Cn1cnc2c(N/N=C/c3cccs3)ncnc21` the inhibition was 7.29%.
In the case of `O=C(Nc1ccccc1)c1ccc2nc(-c3ccco3)c(-c3ccco3)nc2c1`, the inhibition is reported as 13.6%.
With `Cc1c(C(=O)NCC(C)C)sc2nc(-c3ccc(F)cc3)cn12` the inhibition was -1.14%.
`Cc1ccc(N(Cc2ccccc2F)S(C)(=O)=O)cc1C` gave an inhibition of -9.52%.
Work on `COC(=O)c1cc(Br)c(N)cc1OC` yielded an inhibition of -6.6%.
Work on `C=CCc1c(C)nc2c(C)cccc2c1SC(=N)N` yielded an inhibition of 1.57%.
Molecule `CCc1ccc2nc(N3C(=O)C(O)=C(C(=O)c4ccco4)C3c3cccs3)sc2c1` (stereo not drawn) has an inhibition of 14.9%.
